Source: PubChem
TPT1 inh – inhibitors of Candida albicans tRNA 2'-phosphotransferase TPT1; recombinant caTPT1, FP RNA substrate dephosphorylation; inhibition, % at 5 µM; 0.81% of 300,000 active; AID 1962;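 active = inhibition above the mean of all tested compounds plus 3 SD, set per screening campaign, cut at about 24% in these data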
Rpn11 block – blocks the human proteasome subunit Rpn11; human 26S proteasome, Ub4-pepOG fluorescence polarization; 20S core pre-blocked with epoxomicin; inhibition, % at 20 µM; 0.59% of 360,000 active;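 active = inhibition at 20 µM, scaled to each plate's controls, above about 33%, limit read from the data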
dFosB activator – activators of mouse delta FosB homodimer; purified delta FosB, TAMRA-CDK5 oligo fluorescence polarization; percent of positive-control signal above neutral wells; activation, % at 25 µM; P13346; 0.99% of 340,000 active;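 active = mean activation above about 17%, with every replicate also reaching it, limit read from the data, passing the limit was not always enough; inconclusive = only one of the two conditions met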
GRIN3A LBD mod – modulates the human NR3A ligand-binding domain; NR3A LBD differential scanning fluorimetry, Tm shift; 0% = protein alone, 100% = glycine-bound protein; Tm shift relative to glycine control, % at 25 µM; 2.5% of 340,000 active;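 active = melting temperature shift of at least 10% of the positive control shift, at one fixed dose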
ZTA DNA inh – ZTA (EBV) inhibition in EBNA-1 counter-screen; ZTA-DNA binding, fluorescence polarization; inhibition, % at 11 µM; 0.15% of 320,000 active; AID 2234; in the data active = inhibition above about 33%
EBNA-1 inhibitor – blocks EBNA-1 binding to DNA. EBNA-1 DNA binding, fluorescence polarization. inhibition, % at 14.8 µM. 0.34% of 300,000 active. AID 1950; in the data active = inhibition above about 28%
caTPT1 confirm – confirmation of Candida albicans TPT1 inhibitors; 74% of 2,400 active; inhibition, % at 5 µM; shares compounds with TPT1 inh; recombinant caTPT1, fluorescence polarization, RNase T1 coupled;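 active = inhibition above the primary screen limit, the mean inhibition of all tested compounds plus 3 SD, cut at about 25% in these data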
RNase T1 counter – counter-screen for TPT1 inhibitors: inhibitors of Aspergillus oryzae RNase T1 | RNase T1 cleavage, fluorescence polarization, 1536-well | shares compounds with TPT1 inh | inhibition, % at 5 µM | 83% of 2,400 active;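 active = inhibition above the solvent-only control well mean plus 3 SD, limit set per screening run, cut at about 23% in these data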;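 also: inhibitors block cleavage so intact labeled substrate keeps polarization high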
ZTA inh confirm – EBV ZTA DNA binding inhibition, confirmation; Zta-ZRE DNA binding, fluorescence polarization; shares compounds with ZTA DNA inh; inhibition, % at 11.1 µM; 30% of 320 active;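 active = mean inhibition across triplicate runs above the hit threshold derived for the original primary screen, cut at about 33% in these data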
EBNA-1 counter – EBNA-1 DNA binding inhibition, counter-screen for ZTA. shares compounds with ZTA DNA inh. fluorescence polarization. inhibition, % at 14.8 µM. 320 tested, under 10 active; call rule not given here
Rpn11 inh conf – Rpn11 inhibition confirmation, single concentration; shares compounds with Rpn11 block; purified human 26S proteasome, Ub4-pepOG fluorescence polarization; proteasome pretreated with epoxomicin; inhibition, % at 20 µM; 29% of 1,900 active; AID 602318
MMP-2 inh – counter-screen for RPN11 inhibitors: inhibition of human MMP-2. shares compounds with Rpn11 block. 4% of 1,900 active. recombinant MMP-2, FRET peptide cleavage fluorescence. inhibition, % at 20 µM;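 also: human MMP-2 activated beforehand with APMA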
Thrombin inh – counter-screen for RPN11 inhibitors: inhibition of bovine thrombin | shares compounds with Rpn11 block | bovine thrombin cleavage of Ub4-pepOG, fluorescence polarization | inhibition, % at 20 µM | 13% of 1,900 active;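 active = mean inhibition at least 40% at 20 µM, or signal 3 deviations below plate average, so some actives read negative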
Target sequence (P00735 whole entry, looked up): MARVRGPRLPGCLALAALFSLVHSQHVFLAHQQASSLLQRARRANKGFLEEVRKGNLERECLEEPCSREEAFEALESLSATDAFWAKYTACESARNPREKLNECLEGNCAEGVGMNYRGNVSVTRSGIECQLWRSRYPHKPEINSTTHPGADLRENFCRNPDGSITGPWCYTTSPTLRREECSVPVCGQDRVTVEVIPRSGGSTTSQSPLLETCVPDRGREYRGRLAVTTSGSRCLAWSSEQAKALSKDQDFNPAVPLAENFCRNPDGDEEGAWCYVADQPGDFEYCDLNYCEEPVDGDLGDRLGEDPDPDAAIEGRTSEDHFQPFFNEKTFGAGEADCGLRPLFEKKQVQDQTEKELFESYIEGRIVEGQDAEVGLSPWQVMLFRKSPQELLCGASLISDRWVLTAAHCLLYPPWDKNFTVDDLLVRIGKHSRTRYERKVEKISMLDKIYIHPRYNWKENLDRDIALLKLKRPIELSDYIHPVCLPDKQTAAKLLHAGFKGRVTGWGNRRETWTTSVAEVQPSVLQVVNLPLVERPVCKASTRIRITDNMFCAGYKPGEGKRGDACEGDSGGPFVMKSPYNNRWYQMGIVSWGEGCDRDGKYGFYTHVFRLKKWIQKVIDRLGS
A number is an active result; i = inactive; ? = inconclusive; nt = no result shown; + = active, no number. A selection: hits, their analogues and other compounds. The true share with any hit is near 4.5%. Rule as the data show it, unless noted: active = inhibition above about 40%; inactive = the rest.

SMILES	TPT1 inh	Rpn11 block	dFosB activator	GRIN3A LBD mod	ZTA DNA inh	EBNA-1 inhibitor	caTPT1 confirm	RNase T1 counter	Rpn11 inh conf	MMP-2 inh	Thrombin inh	others
Cc1ccc(C(=O)C(C)OC(=O)Cc2n[nH]c(=O)c3ccccc23)cc1 (stereo unspecified)	i	i	i	i	i	i	nt	nt	nt	nt	nt
CCN1C(=S)SC(=O)C1=C1C=C(C)N(Cc2ccco2)C(C)=C1	163	46	i	i	i	i	126	131	i	i	i
O=C(N/N=C/c1c(O)ccc2ccccc12)c1[nH]ncc1Br	32	80	i	30	i	i	64	63	67	i	i
Nc1c(C(=O)Nc2ccccc2F)sc2nc(-c3ccco3)ccc12	31	44	i	i	i	i	27	38	i	i	i
CCN1CCN(S(=O)(=O)c2ccc(C(=O)Nc3sc4c(c3C(N)=O)CCN(CC)C4)cc2)CC1	96	59	i	i	i	i	115	118	i	i	i
CCN(CC)C(=O)CSc1nnc(-c2ccco2)o1	i	i	i	i	i	i	nt	nt	nt	nt	nt
OC(CNCCC1C=Nc2ccccc21)Cn1c2ccc(Cl)cc2c2cc(Cl)ccc21 (stereo unspecified)	i	i	i	27	52	i	nt	nt	nt	nt	nt	ZTA inh confirm=51;EBNA-1 counter=i
Nc1ccc(Nc2ccccc2N)cc1	25	35	i	i	i	i	26	36	i	i	i
CCOc1ccc2nc(NC3=NC(c4ccc(OC)cc4)CC(=O)N3)nc(C)c2c1 (stereo unspecified)	26	+	i	i	i	i	i	25	44	i	i
CC(Oc1ccc(C(=O)c2ccccc2)cc1)C(=O)Nc1ccc(S(N)(=O)=O)cc1 (stereo unspecified)	i	i	i	i	i	i	nt	nt	nt	nt	nt
COc1ccc(N/C=C/C(=O)c2sc(-c3ccccc3)nc2C)cc1	71	40	i	i	i	i	52	65	i	i	i
Cc1ccc(NC(=O)COC(=O)c2sccc2C)cc1S(=O)(=O)N1CCOCC1	i	i	i	i	i	i	nt	nt	nt	nt	nt
O=C(COC(=O)c1cc([N+](=O)[O-])ccc1N1CCOCC1)Nc1ccc(Cl)cn1	i	i	i	i	i	i	nt	nt	nt	nt	nt
COc1cc(/C=C(/C#N)C(=O)NC(C)c2ccccc2)cc(OC)c1O (stereo unspecified)	66	71	i	i	i	i	107	108	i	i	i
Clc1ccc(OCCSc2ncccn2)c(Br)c1	i	i	i	i	106	i	nt	nt	nt	nt	nt	ZTA inh confirm=i;EBNA-1 counter=i
O=C(Nc1ccc2c(c1)CCC2)c1cccs1	i	i	i	i	i	i	nt	nt	nt	nt	nt
COc1cc(/C=C2/C(=O)NN(c3ccc(Cl)cc3)C2=O)cc(Br)c1O	67	68	i	i	i	i	112	123	193	i	79
CN(C)CCN(C(=O)c1ccc2ccccc2c1)c1nc2cc3c(cc2s1)OCO3	nt	i	nt	nt	nt	nt	nt	nt	nt	nt	nt
COc1ccccc1CNC(=O)C1CCC(=O)N(CCCc2ccccc2)C1 (stereo unspecified)	i	i	i	i	i	i	nt	nt	nt	nt	nt
O=C(C1=C(O)C(=O)N(c2ncccn2)C1c1ccc(Cl)c(Cl)c1)c1ccco1 (stereo unspecified)	28	41	i	i	i	i	30	39	i	i	i
O=C(CCc1nnc(Cc2ccc3c(c2)OCO3)o1)NC(c1ccccn1)C(F)(F)F (stereo unspecified)	i	i	i	i	i	i	nt	nt	nt	nt	nt
C(=N\NC1=Nc2cccc3cccc1c23)/c1cccnc1	26	70	i	i	i	i	41	56	40	i	i
N#Cc1c(SCC(=O)Nc2nncs2)sc2c(O)cc(=O)[nH]c12	76	53	i	i	i	i	i	i	i	52	i
Cc1cc(Cl)ccc1NC(=O)CN(C)C1=NS(=O)(=O)c2ccccc21	nt	i	i	i	i	nt	nt	nt	nt	nt	nt
Cc1cc(C(=O)NCc2ccccc2F)c2ccccc2n1	i	i	i	i	i	i	nt	nt	nt	nt	nt
SMILES	TPT1 inh	Rpn11 block	dFosB activator	GRIN3A LBD mod	ZTA DNA inh	EBNA-1 inhibitor	caTPT1 confirm	RNase T1 counter	Rpn11 inh conf	MMP-2 inh	Thrombin inh	others
COc1ccc(Nc2ccccc2N)cc1	37	52	i	i	i	i	27	35	i	i	i
Cc1c(C(=O)NCc2ccc(S(N)(=O)=O)cc2)oc2ccc(Cl)cc12	i	i	i	i	i	i	nt	nt	nt	nt	nt
C[C@H](O)[C@@H]1C(=O)N2CCc3c([nH]c4ccccc34)[C@@H]2C[C@@H]1N(C)C(=O)Nc1cc(Cl)cc(Cl)c1	nt	i	nt	nt	nt	nt	nt	nt	nt	nt	nt
O=C(CSc1nc2cc(Cl)ccc2s1)c1cc2ccccc2o1	78	55	i	i	i	i	i	27	45	i	i
COc1cc(/C=C/c2nc3ccccc3c(=O)[nH]2)cc(Br)c1O	50	109	?	23	i	i	79	78	43	i	i
COc1ccc(N2CCN(c3nc(-c4cccs4)nc4ccccc34)CC2)cc1	i	i	i	i	i	i	nt	nt	nt	nt	nt
CN1CCc2nc(NC(=O)c3cccc(OC(F)F)c3)sc2C1	60	51	i	i	i	i	26	33	i	i	i
CC(C)Cc1csc(NC(=O)c2ccc(Cl)cc2)c1C(=O)O	i	i	i	i	i	i	nt	nt	nt	nt	nt
Cc1nc(-c2ccc(NC(=O)c3ccccc3)cc2)cs1	i	i	i	i	i	i	nt	nt	nt	nt	nt
COc1ccc(-c2nn(-c3ccccc3)cc2/C=C2/SC(=S)N(CCC(=O)O)C2=O)cc1	i	i	i	i	i	i	nt	nt	nt	nt	nt
CC(C)Oc1ccc(S(=O)(=O)N2CCOCC2)cc1NC(=O)CC1CC2CCC1C2 (stereo unspecified)	nt	i	nt	nt	nt	nt	nt	nt	nt	nt	nt
CCc1ccc(N(CC(=O)Nc2ccccc2C(=O)N2CCCC2)S(C)(=O)=O)cc1	i	i	i	i	i	i	nt	nt	nt	nt	nt
N=C1/C(=C/c2ccc(-c3cccc(C(=O)O)c3)o2)C(=O)N=C2SC=C(c3ccccc3)N12	74	132	i	i	35	60	84	92	152	i	51
Cc1c(O)ccc(/C(Cc2ccc3ccccc3n2)=N\N)c1O	29	48	i	i	i	i	36	47	i	i	i
